This note sets out measurements from PubChem BioAssay (NCATS).

Values joined by “and” are separate entries in the source; they are usually repeats but may differ in a detail not shown here. Identical values can stand only once. Results filed as inconclusive are left out. The source holds several records for some structures; these can differ, active in one and inactive in another. Active and inactive are the calls of the source. Unless noted, calls come from the whole dose curve; as a rule, active = well fitted curve in the direction sought with a large enough effect; inconclusive = small, poorly fitted or top-dose-only effect, or another doubt; inactive = no such curve, though single readings can be large; an effect the other way counts as inactive or inconclusive.

The nature of assay [1]: Cytometry Cell-Based qHTS for Inhibitors of the mTORC1 Signaling Pathway in MEF cells (AID 2668). Note: potency is the fitted concentration of half-maximal effect. Summed up: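 Read-out: phospho-rpS6 Ser235/236 immunofluorescence normalized to propidium iodide intensity, scored as % active cells against a rapamycin (7.5 nM) threshold. Cells: Tsc2-/-, p53-/- MEFs stably expressing WT Tsc2, compound-treated 24 hrs at 37 degree Celsius.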
On the technique in general: qHTS replaces the single test concentration by a dilution series.

Assay [2] in a line: Validation screen for small molecules that induce DNA re-replication in MCF 10A normal breast cells (AID 463097). Note: nearly all actives have a fitted effect of over 60% in size. Summed up: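 250 MCF 10A cells/well; compound pin-transferred; 48 hr, 37 C, 5% CO2; Hoechst 40 min; imaged 405/500-530 nm. Hits = more high-intensity nuclei.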
Assay [3] addresses Ubiquitin carboxyl-terminal hydrolase 2 (Homo sapiens) (UniProt O75604). Briefly: qHTS Validation Assay for Inhibitors of Ubiquitin-specific Protease USP2a Using CHOP2 as the Reporter (AID 463106). Note: potency is the fitted concentration of half-maximal effect. Summed up: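 Readout was coupled fluorescence (Ex 485/Em 531 nm), read 60 min after adding 25 nM final Ub-CHOP2 and 25 nM reporter substrate. Beforehand, 10 nM final USP2 core had 30 min at RT with compound in pH 8.0 buffer. Curves were fitted after normalization to NEM and flagged for artifacts using time-zero reads.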

Assay [4] addresses DNA polymerase III PolC-type (Bacillus subtilis (strain 168)) (UniProt P13267). Briefly: qHTS Validation Assay for the Inhibitors of DNA Replication in Gram-Positive Bacteria (AID 485295). Note: potency is the fitted concentration of half-maximal effect. Summed up:
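PicoGreen fluorescence (ex 480–485/em 535–540 nm) reports dsDNA synthesized on ssM13Gori template with dNTPs/NTPs. Enzyme: holoenzyme rebuilt from purified PolC, beta subunit, SSB and primase. Compound preincubated before substrate addition; RT throughout.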

Assay [5] has as its target Tumor susceptibility gene 101 protein (Homo sapiens) (UniProt Q99816). The experiment in a line: qHTS Validation Assay for Iinhibitors of HIV-1 Budding by Blocking the Interaction of PTAP/TSG101 (AID 485342; calls by dose curve). A digest of the protocol: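 FP read-out: FITC-PTAP peptide, 50 nM final, binding Tsg101 binding domain, 10 uM final; 20 min r.t.; 10 mM HEPES pH 7.5, 0.15 M NaCl, 0.01% Tween 20, 3 mM EDTA, 0.1 mM TCEP.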

The target of assay [6] is Beta-2 adrenergic receptor (Homo sapiens) (UniProt P07550). The experiment in a line: qHTS validation assay of beta-arrestin-biased ligands of beta2-adrenergic receptor (AID 485366). A digest of the protocol:
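Agonist activity is measured as luciferase luminescence downstream of beta-arrestin recruitment to recombinant beta2-AR in Tango cells. Exposure lasts 18 hr at 37 degrees C, and curves are categorized by r2, response size and activity.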

The nature of assay [7]: Quantitative high throughput screen for delayed death inhibitors of the malarial parasite plastid, 96 hour incubation (AID 488745).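 Note: luciferase-expressing P. falciparum in erythrocytes at 2% hematocrit and 0.1% parasitemia; series mostly up to about 29 µM; nearly all actives have a fitted effect of over 70% in size.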 A digest of the protocol: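 Luciferase-expressing P. falciparum, infected RBCs 2% Hct/0.1% parasitemia (final); 96 h cpd exposure, 37 C, 5% CO2; RPMI 1640 + 0.5% Albumax, bicarbonate, gentamycin. Readout: luminescence loss = growth inhibition.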

A short description of assay [8]: Quantitative high throughput screen for delayed death inhibitors of the malarial parasite plastid, 48 hour incubation (AID 488752). Note: nearly all actives have a fitted effect of over 65% in size. Summed up:
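Luciferase-expressing P. falciparum in RBCs, 2% Hct, 0.1% parasitemia final; RPMI 1640 + 0.5% Albumax; 48 h, 37 C, 5% CO2; luminescence readout, signal drop = growth inhibition.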

Assay [9] deals with Thioredoxin reductase 1, cytoplasmic (Rattus norvegicus) (UniProt O89049). The experiment in a line: qHTS Assay for Substrates of Mammalian Selenoprotein Thioredoxin Reductase 1 (TrxR1) (AID 488772).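 Note: series mostly up to about 57 µM; a drop in NADPH fluorescence below the no-compound background marks a TrxR1 substrate.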 Summed up: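 In this dual-purpose format, potential substrates are identified from the first fluorescence read after selenite addition, not from the 8-minute delta. Rat enzyme is preincubated with NADPH and then with compound at ~22 deg C.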

For assay [10] the target is unchanged. Briefly: qHTS Assay for Inhibitors of Mammalian Selenoprotein Thioredoxin Reductase 1 (TrxR1) (AID 488773). Note: nearly all actives have a fitted effect of over 40% in size. Note: potency is the fitted concentration of half-maximal effect. Particulars: Potency: inhibition. Summed up: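 Inhibition is scored from the loss of NADPH fluorescence between first and last reads of an 8-min kinetic run. Selenite (400 uM) was the substrate, added after 15 min compound preincubation at room temperature.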

The target in assay [11] is M-phase phosphoprotein 8 (Homo sapiens) (UniProt Q99549). The experiment in a line: qHTS Validation Assay for Inhibitors for MPP8 Chromodomain Interactions with Methylated Histone Tails (AID 488949). Note: nearly all actives have a fitted effect of over 55% in size. Note: potency is the fitted concentration of half-maximal effect. Summed up: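 AlphaScreen read-out: streptavidin donor and nickel chelate acceptor beads (final 10 ug/mL), 30 min in the dark at RT. Complex of 50 nM MPP8 and 50 nM b-H3(1-18)K9me3 peptide had been exposed to compounds for 30 min beforehand.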

Assay [12] concerns the target Methanococcus maripaludis chaperonin (MmCpn) (UniProt Q6LX38). Briefly: High-Throughput Screening for Modulators of Cytosolic Chaperonin Activity: MmCpn Primary Screen (AID 488978). A digest of the protocol: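 ADP formation read by HTRF Transcreener, 665/590 nm emission after 320 nm excitation. Enzyme: archaeal chaperonin at 50 nM final; substrate ATP 30 uM final; 10 min, 37C, after 5 min compound preincubation at RT.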

The target in assay [13] is Transient receptor potential cation channel subfamily V member 1 (Homo sapiens) (UniProt Q8NER1). Briefly: HTS Assay for Compounds that Act as Enhancers of the Vanilloid Receptor 1 (AID 488979). Summed up:
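Calcium influx kinetics via Fluo-8 (480/520 nm) in TRPV1-expressing cells, 2000/well cultured overnight at 35.5C. Compound-alone read 3 min (agonist phase), followed by EC20 capsaicin challenge for 2 min (enhancer phase).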

The target in assay [14] is Thyrotropin receptor (Homo sapiens) (UniProt P16473). Briefly: qHTS Assay for Antagonists of the Thyroid Stimulating Hormone Receptor (AID 488980). Note: series mostly up to about 58 µM. A digest of the protocol: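 TSHR-HEK293 cells; 70 uM RO 20-1724 PDE inhibitor; compound + EC80 TSH (4 nM final); anti-cAMP cryptate antibody/cAMP-d2 in lysis buffer, 30 min RT; HTRF 665/620 nm read.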
Sequence of Thyrotropin receptor (Homo sapiens) (P16473 whole entry, looked up): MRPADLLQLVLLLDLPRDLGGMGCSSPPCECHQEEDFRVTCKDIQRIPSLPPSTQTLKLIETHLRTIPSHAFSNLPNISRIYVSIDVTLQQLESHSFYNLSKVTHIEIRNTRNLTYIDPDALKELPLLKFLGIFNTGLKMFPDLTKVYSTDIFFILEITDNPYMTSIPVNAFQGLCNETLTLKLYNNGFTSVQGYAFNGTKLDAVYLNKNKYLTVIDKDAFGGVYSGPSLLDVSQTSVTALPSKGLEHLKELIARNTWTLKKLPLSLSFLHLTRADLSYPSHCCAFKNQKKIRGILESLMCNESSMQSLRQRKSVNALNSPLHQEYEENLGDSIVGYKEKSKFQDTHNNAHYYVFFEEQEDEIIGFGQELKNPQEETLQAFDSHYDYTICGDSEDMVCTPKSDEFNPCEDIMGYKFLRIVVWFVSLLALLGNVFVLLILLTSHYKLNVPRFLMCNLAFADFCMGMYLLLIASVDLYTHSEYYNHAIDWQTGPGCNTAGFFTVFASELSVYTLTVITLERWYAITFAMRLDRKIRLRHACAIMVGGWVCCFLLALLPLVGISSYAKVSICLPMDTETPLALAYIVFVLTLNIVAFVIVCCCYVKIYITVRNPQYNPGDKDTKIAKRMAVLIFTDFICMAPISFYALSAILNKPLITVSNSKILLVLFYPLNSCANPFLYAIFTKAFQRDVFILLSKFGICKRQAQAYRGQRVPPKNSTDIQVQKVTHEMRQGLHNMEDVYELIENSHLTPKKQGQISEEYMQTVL
The nature of assay [15]: qHTS Validation Assay to Find Inhibitors of Chronic Active B-Cell Receptor Signaling (AID 485345; active = well fitted curve in the direction sought with a large enough effect in the main read-out, with a control signal flat, not every such curve was filed as active). Summed up:
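Read-out: ratio of filter-corrected green (IkappaBalpha fusion) to red (native) luciferase signal in doxycycline-induced TMD8 cells after 4 h at 37C. Titration spanned 46 uM–3 nM; Data were normalised to basal cells and 10 uM MG-132 wells.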

The target of assay [16] is Flap endonuclease 1 (Homo sapiens) (UniProt P39748). Briefly: qHTS Validation Assay for the Inhibitors of Human Flap endonuclease 1 (FEN1) (AID 488816). Note: potency is the fitted concentration of half-maximal effect. A digest of the protocol: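 qHTS format: compounds and 10 nM FEN1 incubated 15 min at room temperature before adding 50 nM substrate. Cleavage followed by reads at 0 and 15 min; normalized data fitted to a four-parameter Hill curve.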
Sequence of Flap endonuclease 1 (Homo sapiens) (P39748 whole entry, looked up): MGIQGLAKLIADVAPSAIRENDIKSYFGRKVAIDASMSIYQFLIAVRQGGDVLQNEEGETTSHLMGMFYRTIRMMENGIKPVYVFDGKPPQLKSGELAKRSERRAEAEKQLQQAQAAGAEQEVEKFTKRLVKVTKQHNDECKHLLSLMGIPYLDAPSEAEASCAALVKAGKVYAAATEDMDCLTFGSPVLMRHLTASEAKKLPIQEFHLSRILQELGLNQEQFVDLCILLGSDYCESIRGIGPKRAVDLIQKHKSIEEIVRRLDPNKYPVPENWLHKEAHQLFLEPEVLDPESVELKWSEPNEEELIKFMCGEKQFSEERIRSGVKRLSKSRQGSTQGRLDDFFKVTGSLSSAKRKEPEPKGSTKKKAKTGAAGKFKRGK

In assay [17] the target is Chromobox protein homolog 1 (Homo sapiens) (UniProt P83916). The experiment in a line: qHTS Validation Assay for Inhibitors of HP1-beta Chromodomain Interactions with Methylated Histone Tails (AID 488953). Note: nearly all actives have a fitted effect of over 50% in size. Note: potency is the fitted concentration of half-maximal effect. Summed up:
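AlphaScreen proximity readout: streptavidin donor and Ni-chelate acceptor beads, 10 ug/mL final, 30 min dark, RT. Complex of 50 nM HP1-beta and 50 nM b-H3(1-18)K9me3 formed 30 min, then compound-treated 30 min; PBS pH 7.4/0.01% Tween-20.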

In assay [18] the target is D(1A) dopamine receptor (Homo sapiens) (UniProt P21728). The experiment in a line: HTS Assay for Allosteric Agonists of the Human D1 Dopamine Receptor: Primary Screen for Agonists (AID 488981). A digest of the protocol:
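Calcium flux in an inducible, force-coupled HEK293 Trex D1 line (overnight at 30 C): agonist mode is the 180 s kinetic read after compound; potentiator mode is the following 180 s read after dopamine at EC20.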

A short description of assay [19]: Validation screen for inhibitors of Lassa infection (AID 463096; calls by dose curve).
Assay [20] concerns the target ATP-dependent 6-phosphofructokinase (Trypanosoma brucei brucei) (UniProt O15648). The experiment in a line: qHTS Validation Assay to Find Inhibitors of T. brucei phosphofructokinase (AID 485368). Note: potency is the fitted concentration of half-maximal effect. A digest of the protocol:
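Inhibition derived from concentration-response curves of luminescence, ranked by r2, response size and curve class; the underlying reaction used 1.25 nM PFK, 0.1 mM ATP and 0.5 mM F6P, 45 min, room temperature.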

Sequence of Beta-2 adrenergic receptor (Homo sapiens) (P07550 whole entry, looked up): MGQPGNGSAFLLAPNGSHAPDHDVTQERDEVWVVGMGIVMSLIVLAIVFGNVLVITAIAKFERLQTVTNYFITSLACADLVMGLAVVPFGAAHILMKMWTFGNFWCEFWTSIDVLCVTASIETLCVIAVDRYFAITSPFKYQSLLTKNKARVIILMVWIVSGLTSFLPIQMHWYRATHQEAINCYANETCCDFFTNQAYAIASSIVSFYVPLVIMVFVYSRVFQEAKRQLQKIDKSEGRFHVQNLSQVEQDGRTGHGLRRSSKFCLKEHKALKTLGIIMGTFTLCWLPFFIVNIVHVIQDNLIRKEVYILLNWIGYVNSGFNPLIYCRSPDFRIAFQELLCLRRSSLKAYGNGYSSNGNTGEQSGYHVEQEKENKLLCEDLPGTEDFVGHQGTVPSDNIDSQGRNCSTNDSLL
Sequence of ATP-dependent 6-phosphofructokinase (Trypanosoma brucei brucei) (O15648 whole entry, looked up): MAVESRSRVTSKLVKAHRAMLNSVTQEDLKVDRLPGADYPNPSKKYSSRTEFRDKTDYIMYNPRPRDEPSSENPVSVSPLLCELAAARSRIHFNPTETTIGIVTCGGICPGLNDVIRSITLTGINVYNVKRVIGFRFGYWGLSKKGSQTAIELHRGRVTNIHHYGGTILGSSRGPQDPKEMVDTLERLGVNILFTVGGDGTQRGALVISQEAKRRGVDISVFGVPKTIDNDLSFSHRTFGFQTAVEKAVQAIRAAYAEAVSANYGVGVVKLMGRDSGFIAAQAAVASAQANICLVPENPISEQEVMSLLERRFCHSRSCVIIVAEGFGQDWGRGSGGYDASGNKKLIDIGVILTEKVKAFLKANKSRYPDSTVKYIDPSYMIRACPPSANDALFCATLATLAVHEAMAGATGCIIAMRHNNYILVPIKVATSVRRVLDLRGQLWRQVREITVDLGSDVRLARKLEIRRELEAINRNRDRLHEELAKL
Sequence of Tumor susceptibility gene 101 protein (Homo sapiens) (Q99816 whole entry, looked up, the tested form may be a part): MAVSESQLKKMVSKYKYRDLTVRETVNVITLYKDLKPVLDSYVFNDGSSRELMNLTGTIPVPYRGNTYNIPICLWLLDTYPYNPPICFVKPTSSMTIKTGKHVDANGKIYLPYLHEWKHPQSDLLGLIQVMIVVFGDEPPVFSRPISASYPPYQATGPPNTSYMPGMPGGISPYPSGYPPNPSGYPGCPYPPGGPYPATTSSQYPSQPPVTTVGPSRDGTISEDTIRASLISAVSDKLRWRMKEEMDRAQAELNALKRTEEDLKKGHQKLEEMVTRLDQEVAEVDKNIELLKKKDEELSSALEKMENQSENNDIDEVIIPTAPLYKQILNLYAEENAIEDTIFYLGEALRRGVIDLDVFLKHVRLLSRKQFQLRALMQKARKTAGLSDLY
Sequence of D(1A) dopamine receptor (Homo sapiens) (P21728 whole entry, looked up): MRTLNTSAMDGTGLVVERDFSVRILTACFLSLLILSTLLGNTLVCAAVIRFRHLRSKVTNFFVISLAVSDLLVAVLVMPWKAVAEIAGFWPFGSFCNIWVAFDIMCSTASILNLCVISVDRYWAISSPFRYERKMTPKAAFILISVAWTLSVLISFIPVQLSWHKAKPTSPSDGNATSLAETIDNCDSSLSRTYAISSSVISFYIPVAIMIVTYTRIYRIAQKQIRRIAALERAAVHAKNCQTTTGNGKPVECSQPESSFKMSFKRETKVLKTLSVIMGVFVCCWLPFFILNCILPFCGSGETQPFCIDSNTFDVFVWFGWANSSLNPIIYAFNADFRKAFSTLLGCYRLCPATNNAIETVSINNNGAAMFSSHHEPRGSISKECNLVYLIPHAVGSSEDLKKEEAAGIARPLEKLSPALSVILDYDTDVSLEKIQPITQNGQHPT
Sequence of Methanococcus maripaludis chaperonin (MmCpn) (Q6LX38 1-543): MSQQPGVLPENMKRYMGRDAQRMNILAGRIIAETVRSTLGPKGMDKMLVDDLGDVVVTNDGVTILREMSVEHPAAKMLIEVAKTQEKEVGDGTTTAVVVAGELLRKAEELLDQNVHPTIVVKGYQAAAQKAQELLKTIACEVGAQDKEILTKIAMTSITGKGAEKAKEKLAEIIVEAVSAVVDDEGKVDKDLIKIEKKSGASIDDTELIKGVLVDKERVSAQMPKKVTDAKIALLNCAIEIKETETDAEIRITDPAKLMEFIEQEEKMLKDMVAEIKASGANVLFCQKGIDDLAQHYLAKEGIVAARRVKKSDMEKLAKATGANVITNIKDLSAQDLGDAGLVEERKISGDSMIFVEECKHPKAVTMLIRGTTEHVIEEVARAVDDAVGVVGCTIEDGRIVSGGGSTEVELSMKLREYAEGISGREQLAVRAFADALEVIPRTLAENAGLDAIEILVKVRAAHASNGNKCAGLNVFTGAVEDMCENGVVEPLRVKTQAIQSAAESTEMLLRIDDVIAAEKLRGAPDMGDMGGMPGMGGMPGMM
Sequence of DNA polymerase III PolC-type (Bacillus subtilis (strain 168)) (P13267 whole entry, looked up): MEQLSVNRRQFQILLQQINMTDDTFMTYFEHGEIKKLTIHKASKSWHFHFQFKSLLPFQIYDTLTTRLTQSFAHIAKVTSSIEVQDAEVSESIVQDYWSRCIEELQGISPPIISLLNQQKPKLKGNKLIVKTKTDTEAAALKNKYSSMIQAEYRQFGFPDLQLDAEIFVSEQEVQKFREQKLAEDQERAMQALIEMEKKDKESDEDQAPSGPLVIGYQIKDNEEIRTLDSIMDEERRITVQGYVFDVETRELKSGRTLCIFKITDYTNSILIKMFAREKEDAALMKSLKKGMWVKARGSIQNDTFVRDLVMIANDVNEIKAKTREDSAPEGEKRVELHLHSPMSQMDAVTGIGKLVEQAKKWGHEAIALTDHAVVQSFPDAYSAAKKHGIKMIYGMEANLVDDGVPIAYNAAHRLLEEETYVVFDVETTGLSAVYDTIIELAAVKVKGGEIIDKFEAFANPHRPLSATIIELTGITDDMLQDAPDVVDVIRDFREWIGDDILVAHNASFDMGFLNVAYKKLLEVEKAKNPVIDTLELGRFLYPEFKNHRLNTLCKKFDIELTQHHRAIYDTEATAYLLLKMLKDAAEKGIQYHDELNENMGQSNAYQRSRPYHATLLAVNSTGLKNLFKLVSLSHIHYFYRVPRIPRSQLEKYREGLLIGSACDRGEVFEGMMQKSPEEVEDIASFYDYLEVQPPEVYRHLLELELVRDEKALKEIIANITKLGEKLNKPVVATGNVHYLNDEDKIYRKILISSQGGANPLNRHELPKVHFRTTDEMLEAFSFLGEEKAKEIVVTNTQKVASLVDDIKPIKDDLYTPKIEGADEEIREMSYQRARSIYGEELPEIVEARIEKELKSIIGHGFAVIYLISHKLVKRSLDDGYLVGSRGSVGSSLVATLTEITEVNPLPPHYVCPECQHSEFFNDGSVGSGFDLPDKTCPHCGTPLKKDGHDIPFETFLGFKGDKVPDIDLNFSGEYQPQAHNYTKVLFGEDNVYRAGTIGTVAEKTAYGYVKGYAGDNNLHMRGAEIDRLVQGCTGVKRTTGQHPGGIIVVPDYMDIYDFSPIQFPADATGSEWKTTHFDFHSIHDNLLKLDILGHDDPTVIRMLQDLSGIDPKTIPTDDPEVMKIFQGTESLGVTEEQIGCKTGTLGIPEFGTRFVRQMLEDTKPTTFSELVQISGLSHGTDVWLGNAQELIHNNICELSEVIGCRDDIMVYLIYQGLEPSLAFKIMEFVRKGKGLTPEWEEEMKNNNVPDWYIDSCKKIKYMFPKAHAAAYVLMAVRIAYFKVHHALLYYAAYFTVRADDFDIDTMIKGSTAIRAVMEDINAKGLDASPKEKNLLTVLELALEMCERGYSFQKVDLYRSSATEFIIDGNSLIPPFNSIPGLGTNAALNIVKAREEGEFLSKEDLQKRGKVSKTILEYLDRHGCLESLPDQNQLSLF

Take `O=[N+]([O-])c1ccc2nc(N3CCNCC3)ccc2c1`: the Potency result in assay [1], in assay [2], in assay [3], in [4], in [7] and in [8] was “inactive” throughout. The Potency entry in assay [10] and in assay [11] was “inactive” in each case. The compound was classed as inactive in assay [5], in assay [6], in assay [9], in assay [12], in [13] and in assay [14].

As to `NC(Cc1cc(O)c(O)cc1O)C(=O)O` (centres undefined), the Potency result in assay [1], in assay [2], in assay [15], in [7], in assay [8] and in assay [18] was “inactive” in each case. The Potency in [3] is 0.656 µM (active); in assay [4], 4.74 µM (active); in [10], 10.6 µM (active); in [16], 0.67 µM (active); in assay [11] it was 501 nM (active) and 474 nM (active); in assay [17] it was 0.316 µM (active). The compound was classed as inactive in [5], in assay [6], in assay [9], in assay [12], in assay [13] and in assay [14].

Turning to `COc1ccc2c(c1)/C(=C/c1cnc[nH]1)C(=O)N2`, the Potency is 6.56 µM (active) in [1]; 44.7 µM (active) and inactive in assay [11]. The Potency result in [19], in assay [3], in [4], in assay [20], in assay [10] and in [16] was “inactive” in each case. The Potency result in assay [17] and in [18] was “inactive” each time. In addition, the compound was classed as inactive in [5], in assay [6], in assay [9], in [12], in assay [13] and in assay [14].

Consider `C[C@@H]1O[C@@H](O[C@H]2C[C@@H](O)[C@]3(CO)[C@@H]4C(CC[C@]3(O)C2)[C@@]2(O)CC[C@H]([C@@H]3COC(=O)C3)[C@@]2(C)C[C@H]4O)[C@H](O)[C@H](O)[C@H]1O` (some centres undefined), for which the Potency entry in assay [1], in assay [3], in assay [4], in assay [20], in assay [10] and in assay [16] was “inactive” throughout. Further, the Potency result in assay [11] and in assay [17] was “inactive” in each case. Also, the result in assay [5], in assay [6], in assay [9] and in assay [12] was inactive.

`C[C@H](N)Cc1cccc(C(F)(F)F)c1`: the Potency result in [1], in assay [3], in assay [4], in assay [15], in assay [20] and in assay [10] was “inactive” throughout. Also, the Potency entry in [16], in assay [11] and in assay [18] was “inactive” in each case. In addition, the compound was called inactive in assay [5], in assay [6], in [9] and in assay [12].

Turning to `N[C@@H](Cn1ccc(=O)[nH]c1=O)C(=O)O`, the Potency entry in assay [1], in assay [3], in assay [4], in assay [15], in assay [20] and in assay [10] was “inactive” throughout. Further, the Potency result in assay [16], in assay [11], in [17] and in [18] was “inactive” throughout. The outcome in assay [5], in assay [6], in [9] and in [12] was inactive.

As to `NC(=O)CI`, the Potency result in assay [1], in assay [19], in assay [3], in [4], in assay [15] and in assay [7] was “inactive” each time. Further, the Potency entry in [8], in [16] and in [18] was “inactive” throughout. Besides, the call in [5], in assay [6], in [9], in assay [12], in [13] and in assay [14] was inactive. Moreover, the figures for the Potency in assay [20] and in [11] were 19 µM (active) and 8.91 µM (active), respectively.
